Measured values published in PubChem BioAssay.
Active and inactive are the calls of the source.

Legend:
[1] = tested on: PRMT1 (protein arginine N-methyltransferase 1); experiment: small molecules binding arginine methyltransferase PRMT1 – biochemical, small-molecule microarray, 635 nm fluorescence, primary screen (AID 1088); settings: higher = more signal;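 note: binding of Prmt1 protein to compounds spotted on small-molecule microarray slides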
[2] = growth effects on S. cerevisiae YJM789 – YJM789 clinical isolate, OD600, 24 h, basal, primary screen (AID 1089); settings: higher = more signal, called active from +8 up or from −8 down;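 note: growth of clinical yeast isolate S. cerevisiae YJM 789 seeded 1000 cells per well; test concentration not given here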
[3] = S. pombe growth modifiers, basal conditions – strain 972, OD600, 24 h, no modulator, primary screen (AID 1090);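 note: basal condition with compound alone and no growth modifier present; test concentration not given here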; settings: S. pombe 972 growth, higher = more signal, called active from +8 up or from −8 down
[4] = budding yeast growth modifiers under rapamycin – strain BY4716, OD600, 96 h, primary screen (AID 1091); note: test concentration not given here; settings: S. cerevisiae BY4716 + rapamycin, higher = more signal, called active from +8 up or from −8 down
[5] = target: Torsin-1A-interacting protein 2 (Homo sapiens) (UniProt Q8NFQ8); experiment: small molecules binding lysate-expressed LULL1 – cell lysate, human LULL1 lysate, 635/667 nm fluorescence, primary screen (AID 1092); settings: small-molecule microarray, hLULL1 lysate binding, 635 nm fluorescence; higher = more signal;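 note: probe is lysate of COS7 cells overexpressing human LULL1; score merges per-feature 667 nm fluorescence with signal-to-noise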
[6] = optical density change of DRC41 E. coli – strain DRC41, OD650, 24 h, E. coli filamentation project, primary screen (AID 1093);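 note: MC1000 strain lacking acrAB efflux and sulA so SOS filamentation is blocked; test concentration not given here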; settings: E. coli DRC41 growth, higher = more signal, called active from +8 up or from −8 down
[7] = probe aLefty2 binding to arrayed compounds – biochemical, biotinylated probe, 635/667 nm fluorescence, primary screen (AID 1094); settings: small-molecule microarray, higher = more signal;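 note: score merges spot fluorescence near 667 nm with spot signal-to-noise ratio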
[8] = tested on: Noggin (protein binding on small-molecule microarray); experiment: small molecules binding Noggin protein – biochemical, 635/667 nm fluorescence, primary screen (AID 1095); settings: 635 nm fluorescence, higher = more signal;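 note: score merges 667 nm feature fluorescence with signal to noise over triplicate slides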
[9] = target: Neurogenic locus notch homolog protein 3 (Homo sapiens) (UniProt Q9UM47); experiment: small molecules binding NOTCH3 protein – biochemical, 635/667 nm fluorescence, primary screen (AID 1096); settings: small-molecule microarray, 635 nm fluorescence, higher = more signal
[10] = probe aEGFR binding to arrayed compounds – biochemical, biotinylated probe, 635/667 nm fluorescence, primary screen (AID 1097); settings: small-molecule microarray, higher = more signal;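 note: probe is a biotinylated anti-EGFR antibody binding compounds printed on slides; score combines fluorescence near 667 nm and signal to noise of each spot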

Chain of Torsin-1A-interacting protein 2 (Homo sapiens) (Q8NFQ8 whole entry, looked up): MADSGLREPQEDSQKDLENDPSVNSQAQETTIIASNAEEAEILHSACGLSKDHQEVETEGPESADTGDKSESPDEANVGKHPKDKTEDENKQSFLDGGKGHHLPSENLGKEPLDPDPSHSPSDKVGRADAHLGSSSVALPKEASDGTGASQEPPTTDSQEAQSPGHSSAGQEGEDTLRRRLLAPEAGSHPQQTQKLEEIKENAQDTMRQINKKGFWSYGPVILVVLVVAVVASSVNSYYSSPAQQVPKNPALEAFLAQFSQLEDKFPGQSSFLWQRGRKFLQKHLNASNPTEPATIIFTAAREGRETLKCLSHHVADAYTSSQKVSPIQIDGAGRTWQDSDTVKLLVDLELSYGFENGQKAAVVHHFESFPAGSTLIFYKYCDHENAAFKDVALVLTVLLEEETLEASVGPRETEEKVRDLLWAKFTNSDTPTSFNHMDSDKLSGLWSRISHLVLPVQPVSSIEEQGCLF
Chain of Neurogenic locus notch homolog protein 3 (Homo sapiens) (Q9UM47 whole entry, looked up): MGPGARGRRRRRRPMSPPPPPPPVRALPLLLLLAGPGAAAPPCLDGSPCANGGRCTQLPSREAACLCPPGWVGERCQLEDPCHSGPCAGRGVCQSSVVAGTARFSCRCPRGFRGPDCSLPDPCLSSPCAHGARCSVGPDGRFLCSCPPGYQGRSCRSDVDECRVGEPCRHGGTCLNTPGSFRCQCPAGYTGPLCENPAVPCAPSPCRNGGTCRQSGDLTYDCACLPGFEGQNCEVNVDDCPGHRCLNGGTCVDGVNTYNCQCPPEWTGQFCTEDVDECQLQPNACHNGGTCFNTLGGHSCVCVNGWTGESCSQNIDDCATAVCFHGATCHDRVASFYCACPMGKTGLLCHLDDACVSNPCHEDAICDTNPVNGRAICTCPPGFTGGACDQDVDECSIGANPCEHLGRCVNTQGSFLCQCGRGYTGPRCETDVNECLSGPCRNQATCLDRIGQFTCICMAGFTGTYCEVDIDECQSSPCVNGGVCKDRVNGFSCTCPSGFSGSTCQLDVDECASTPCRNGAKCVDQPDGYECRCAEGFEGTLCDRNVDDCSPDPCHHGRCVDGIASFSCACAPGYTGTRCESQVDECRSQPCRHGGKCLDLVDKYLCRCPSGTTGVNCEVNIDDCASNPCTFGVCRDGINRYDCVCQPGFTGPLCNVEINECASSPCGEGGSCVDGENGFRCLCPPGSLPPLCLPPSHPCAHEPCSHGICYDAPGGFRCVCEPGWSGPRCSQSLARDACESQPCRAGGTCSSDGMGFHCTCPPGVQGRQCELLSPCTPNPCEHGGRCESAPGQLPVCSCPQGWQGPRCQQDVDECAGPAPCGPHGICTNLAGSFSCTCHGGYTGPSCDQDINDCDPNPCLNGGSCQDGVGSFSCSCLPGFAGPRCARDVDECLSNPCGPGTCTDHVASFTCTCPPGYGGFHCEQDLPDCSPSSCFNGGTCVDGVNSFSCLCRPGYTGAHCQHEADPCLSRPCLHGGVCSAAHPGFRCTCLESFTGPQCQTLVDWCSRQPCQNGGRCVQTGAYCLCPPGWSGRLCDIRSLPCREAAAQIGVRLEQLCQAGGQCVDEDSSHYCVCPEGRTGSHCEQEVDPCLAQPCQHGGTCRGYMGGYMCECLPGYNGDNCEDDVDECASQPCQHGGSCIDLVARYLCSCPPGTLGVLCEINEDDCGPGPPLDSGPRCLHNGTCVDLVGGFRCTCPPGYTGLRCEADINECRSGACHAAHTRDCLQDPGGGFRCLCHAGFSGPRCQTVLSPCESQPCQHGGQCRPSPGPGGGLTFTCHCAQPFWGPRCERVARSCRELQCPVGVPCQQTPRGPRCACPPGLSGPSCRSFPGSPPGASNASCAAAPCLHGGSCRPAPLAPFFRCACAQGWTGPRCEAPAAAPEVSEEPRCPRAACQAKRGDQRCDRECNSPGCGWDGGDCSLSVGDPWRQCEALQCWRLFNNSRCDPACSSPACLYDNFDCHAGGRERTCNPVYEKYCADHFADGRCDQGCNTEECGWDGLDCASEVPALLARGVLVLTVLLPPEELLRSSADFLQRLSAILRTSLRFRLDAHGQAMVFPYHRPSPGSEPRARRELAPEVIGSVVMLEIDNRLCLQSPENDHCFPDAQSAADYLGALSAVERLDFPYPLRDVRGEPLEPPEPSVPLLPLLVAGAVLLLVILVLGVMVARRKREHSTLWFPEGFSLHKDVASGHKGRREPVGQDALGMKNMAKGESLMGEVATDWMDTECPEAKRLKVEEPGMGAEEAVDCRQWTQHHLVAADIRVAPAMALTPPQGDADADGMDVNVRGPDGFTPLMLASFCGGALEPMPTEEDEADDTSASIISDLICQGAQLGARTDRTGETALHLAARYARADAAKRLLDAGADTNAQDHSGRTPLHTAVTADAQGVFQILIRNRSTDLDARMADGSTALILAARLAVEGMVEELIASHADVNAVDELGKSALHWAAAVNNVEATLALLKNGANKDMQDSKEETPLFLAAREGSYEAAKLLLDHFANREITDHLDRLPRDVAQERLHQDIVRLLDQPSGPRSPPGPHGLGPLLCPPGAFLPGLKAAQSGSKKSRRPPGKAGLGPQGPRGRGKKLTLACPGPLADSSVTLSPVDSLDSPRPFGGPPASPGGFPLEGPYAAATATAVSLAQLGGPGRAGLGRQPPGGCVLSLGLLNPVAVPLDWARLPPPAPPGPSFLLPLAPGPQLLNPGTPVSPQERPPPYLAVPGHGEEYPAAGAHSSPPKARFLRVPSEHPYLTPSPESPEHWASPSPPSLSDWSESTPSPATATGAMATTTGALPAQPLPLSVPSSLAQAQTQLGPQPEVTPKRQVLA

C/C(=N\O)C(=O)NCCCCCNC(=O)OCc1ccccc1
composite z-score [1]: -0.214 | z-score [2]: -0.286 (inactive) | z-score [3]: -0.966 (inactive) | z-score [4]: -1.27 (inactive) | composite z-score [5]: 0.63 | z-score [6]: 2.03 (inactive) | composite z-score [7]: -0.0741 | composite z-score [8]: 0.65 | composite z-score [9]: 0.996 | composite z-score [10]: 0.0221

COc1cc2c(cc1OC)CN(C(=O)[C@H]1[C@@H]3C(=O)O[C@@H](c4ccccc4)[C@@H](c4ccccc4)N3[C@@H](c3ccc(O)cc3)[C@]13C(=O)Nc1ccc(C#CC4(O)CCCCCC4)cc13)CC2
composite z-score [1]: 1.41 | z-score [2]: 0.377 (inactive) | z-score [3]: 0.0581 (inactive) | z-score [4]: 0.695 (inactive) | composite z-score [5]: 3.75 | z-score [6]: 0.206 (inactive) | composite z-score [7]: 0.675 | composite z-score [8]: 1.72 | composite z-score [9]: 0.991 | composite z-score [10]: 0.221

COC(=O)[C@@]1(Cc2ccc(OC)cc2)[C@H]2c3cc(C(=O)N(C)C)n(Cc4ccc(C)c(F)c4F)c3C[C@H]2CN1C(=O)c1ccccc1
composite z-score [1]: 0.223 | z-score [2]: 1.14 (inactive) | z-score [3]: 0.491 (inactive) | z-score [4]: 0.972 (inactive) | composite z-score [5]: 2.84 | z-score [6]: -0.716 (inactive) | composite z-score [7]: 0.146 | composite z-score [8]: -0.268 | composite z-score [9]: 0.797 | composite z-score [10]: -0.0972

CC(C)CNC(=O)[C@@]1(C)c2ccccc2C(=O)N(Cc2ccc(OC(F)(F)F)cc2)[C@H]1c1ccc(CO)cc1
composite z-score [1]: -0.379 | z-score [2]: -0.545 (inactive) | z-score [3]: -0.808 (inactive) | z-score [4]: -0.53 (inactive) | composite z-score [5]: 0.932 | z-score [6]: 1.52 (inactive) | composite z-score [7]: 0.117 | composite z-score [8]: -1.13 | composite z-score [9]: -1.27 | composite z-score [10]: -0.112

CC(C)(C)OC(=O)CC[C@]1(C(=O)N2CCCCC2)N=C(c2ccc(OCCCO)cc2)O[C@H]1c1ccccc1
composite z-score [1]: 1.54 | z-score [2]: -4.57 (inactive) | z-score [3]: -3.11 (inactive) | z-score [4]: -1.07 (inactive) | composite z-score [5]: 3.48 | z-score [6]: 0.726 (inactive) | composite z-score [7]: 0.0224 | composite z-score [8]: 1.04 | composite z-score [9]: 1.15 | composite z-score [10]: -0.084

C=CCC(OC(C)=O)[C@@H]1[C@@H](N(Cc2ccc(-c3ccccc3)cc2)C(=O)c2ccc(C)cc2)c2cc(OCCCO)ccc2N1C(=O)c1ccc(-c2ccccc2)cc1 (stereo not given in full)
composite z-score [1]: -0.173 | z-score [2]: -3.23 (inactive) | z-score [3]: -1.88 (inactive) | z-score [4]: -1.75 (inactive) | composite z-score [5]: 0.554 | z-score [6]: 0.65 (inactive) | composite z-score [7]: 0.0026 | composite z-score [8]: -0.404 | composite z-score [9]: -0.532 | composite z-score [10]: 0.039

COCCOC(=O)N1C(=O)[C@@]2(c3ccccc31)[C@H](C(=O)N1CCc3cc(OC)c(OC)cc3C1)[C@H]1C(=O)O[C@H](c3ccccc3)[C@H](c3ccccc3)N1[C@@H]2c1ccccc1OCCO
composite z-score [1]: 1.48 | z-score [2]: 0.384 (inactive) | z-score [3]: -0.0822 (inactive) | z-score [4]: 5.51 (inactive) | composite z-score [5]: 2.14 | z-score [6]: 2.8 (inactive) | composite z-score [7]: 0.0261 | composite z-score [8]: 1.03 | composite z-score [9]: 1.07 | composite z-score [10]: -0.0717

O=C1OCCC/C=C\[C@H]2OC34C=CCN(CCN5CCOCC5)C(=O)[C@H]3N(CCCCCO)C(=O)[C@@H]4C12 (stereo not given in full)
composite z-score [1]: -0.706 | z-score [2]: -0.114 (inactive) | z-score [3]: -0.359 (inactive) | z-score [4]: -0.824 (inactive) | composite z-score [5]: -0.701 | z-score [6]: -0.763 (inactive) | composite z-score [7]: -0.221 | composite z-score [8]: -0.987 | composite z-score [9]: 0.0233 | composite z-score [10]: -0.281

COC(=O)C1=CC(c2ccc(CO)cc2)=CC(C2CC2)N(Cc2sc3ccccc3c2Cl)C=C1C(=O)OC (stereo not given)
composite z-score [1]: 1.55 | z-score [2]: -2.21 (inactive) | z-score [3]: -5.52 (inactive) | z-score [4]: -1.12 (inactive) | composite z-score [5]: 3.07 | z-score [6]: -2.06 (inactive) | composite z-score [7]: 0.214 | composite z-score [8]: 0.331 | composite z-score [9]: 1.1 | composite z-score [10]: 0.157

C=CC(=O)O[C@@H](Cc1ccccc1)[C@H]1C2C=CCCC=C2CN1Cc1cccc(Cl)c1 (stereo not given in full)
composite z-score [1]: -2.25 | z-score [2]: -0.476 (inactive) | z-score [3]: -2.23 (inactive) | z-score [4]: -1.47 (inactive) | composite z-score [5]: -0.469 | z-score [6]: 2.01 (inactive) | composite z-score [7]: -0.192 | composite z-score [8]: -0.551 | composite z-score [9]: -1.53 | composite z-score [10]: -0.189

CSCC[C@@H]1NC(=O)CC=C[C@@H](C)COC(=O)[C@H](CCSC)NC(=O)CC=C[C@@H](C)COC1=O
composite z-score [1]: -0.153 | z-score [2]: -0.981 (inactive) | z-score [3]: -1.12 (inactive) | z-score [4]: -1.03 (inactive) | composite z-score [5]: -0.452 | z-score [6]: -0.566 (inactive) | composite z-score [7]: -0.137 | composite z-score [8]: 0.877 | composite z-score [9]: -0.35 | composite z-score [10]: -0.128

C=CCNC(=O)[C@H]1[C@@H]2C(=O)O[C@@H](c3ccccc3)[C@@H](c3ccccc3)N2[C@@H](c2ccccc2OCCO)[C@]12C(=O)N(C(=O)OCCOC)c1ccc(C#CCC(C(=O)OC)C(=O)OC)cc12
composite z-score [1]: 1.55 | z-score [2]: 0.759 (inactive) | z-score [3]: -1.68 (inactive) | z-score [4]: 5.51 (inactive) | composite z-score [5]: 2.97 | z-score [6]: 3.27 (inactive) | composite z-score [7]: 0.0757 | composite z-score [8]: 1.15 | composite z-score [9]: 1.03 | composite z-score [10]: 0.0343
